For five compounds, composite z-score, z-score and composite Z-score results are on record in PubChem BioAssay.

Test [1] deals with Human papillomavirus type 1a protein E7 (residues 44-93). The test is described as follows: small molecules binding HPV E7 44-93 – biochemical, small-molecule microarray, residues 44-93, 635 nm fluorescence, primary screen (AID 1108).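 Note: E7 fragment applied at 1 µg/mL in TBST for 1 h at 4 C; score combines spot fluorescence with its signal to noise ratio.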 As to conditions: fluorescence 635 nm, higher = more signal.
Test [2] is described as follows: hepatitis C replication reporter changes, two-sided – Huh7 cells, luciferase reporter, HCV replication inhibitor project, primary screen (AID 1109).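 Note: huh7 hepatoma cells harbouring a luciferase neomycin HCV replicon reporter; luciferase luminescence as measure of HCV replicon replication; test concentration not given here.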 As to conditions: Huh7 HCV replicon luciferase reporter, 48 h; higher = more signal.
In test [3] the target is Left-right determination factor 2 (Homo sapiens) (UniProt O00292). The test is described as follows: small molecules binding LEFTY2 protein – biochemical, small-molecule microarray, 635 nm fluorescence scan, primary screen (AID 1110). The following applies: higher = more signal.
Test [4] concerns the target Calmodulin-1 (Homo sapiens) (UniProt P0DP23). The test is described as follows: small molecules binding calmodulin-1 with EGTA – biochemical, small-molecule microarray, Cy5-labelled CALM1, profiling panel (AID 1111).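 Note: labelled calmodulin applied in Tris saline Tween buffer holding calcium plus EGTA and DTT.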 The following applies: Cy5-CALM1 binding fluorescence, higher = more signal.
For test [5] the target is unchanged. Nature of the test: small molecules binding Ca-loaded calmodulin-1 – biochemical, small-molecule microarray, Cy5-labelled CALM1, plus calcium, artefact control for SMM control-protein annotation, profiling panel (AID 1112).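 Note: score merges spot fluorescence with signal to noise from triplicate slides.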 The following applies: Cy5-CALM1 binding fluorescence, higher = more signal.
Test [6] in a line: probe aWnt5a binding to arrayed compounds – biochemical, biotinylated probe, 635/667 nm fluorescence, primary screen (AID 1113).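 Note: score merges 667 nm fluorescence intensity with signal-to-noise per printed feature.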 As to conditions: small-molecule microarray, higher = more signal.
The nature of test [7]: probe aShh binding to arrayed compounds – biochemical, biotinylated probe, 635/667 nm fluorescence, primary screen (AID 1114).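 Note: probe is biotin-labelled aShh protein from a stem cell growth factor screen; measures binding of labelled protein to compounds printed on the slide; score merges feature fluorescence at 667 nm with signal-to-noise.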 The following applies: small-molecule microarray, higher = more signal.
Test [8] in a line: probe aNog binding to arrayed compounds – biochemical, biotinylated probe, 635/667 nm fluorescence, primary screen (AID 1115).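 Note: probe is biotinylated aNog protein used at 0.15 µg/mL for 1 h at 4 C; z-score combines 667 nm fluorescence of each spot with its signal to noise.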 As to conditions: small-molecule microarray, higher = more signal.
Test [9] addresses Torsin-1A-interacting protein 1 (Homo sapiens) (UniProt Q5JTV8). Nature of the test: compound microarray binding of lysate hLAP1 – cell lysate, small-molecule microarray, COS7 lysate, 635/667 nm fluorescence, primary screen (AID 1116). The following applies: 635 nm fluorescence, higher = more signal.
The target in test [10] is Alpha-bungarotoxin (Bungarus multicinctus) (UniProt P60615). Nature of the test: compounds binding labelled alpha-BTX control protein – biochemical, small-molecule microarray, Alexa647 label, 635/667 nm fluorescence, artefact control for SMM control protein annotation, profiling panel (AID 1117). As to conditions: alpha-BTX-A647 binding fluorescence, higher = more signal.

The target of the next test is Albumin (Bos taurus) (UniProt P02769). The test is described as follows: compounds binding labelled BSA control protein – biochemical, small-molecule microarray, Alexa647 label, 635/667 nm fluorescence, artefact control for SMM control protein annotation, profiling panel (AID 1118).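 Note: score merges 667 nm emission intensity and signal-to-noise per printed compound spot.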 As to conditions: BSA-A647 binding, fluorescence 635 nm, higher = more signal.
A short description of test [11]: probe aXIP binding to arrayed compounds – biochemical, NeuroSMM set, 635/667 nm fluorescence, primary screen (AID 1119).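 Note: probe is the protein aXip251-270 applied at 1 µg/mL to compound-printed slides; binding of probe to printed compounds measured as 667 nm fluorescence plus signal to noise.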 As to conditions: small-molecule microarray, higher = more signal, called active from +8 up or from −8 down.
Test [12] is described as follows: probe aNOTCH3 binding on compound microarray – biochemical, small-molecule microarray, 635/667 nm fluorescence, primary screen (AID 1120).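 Note: probe is a biotin-tagged antibody raised against NOTCH3 rather than NOTCH3 protein; score merges spot fluorescence near 667 nm with spot signal to noise.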 As to conditions: higher = more signal.
The nature of test [13]: probe aNOTCH2 binding on compound microarray – biochemical, small-molecule microarray, 635/667 nm fluorescence, primary screen (AID 1121).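 Note: score merges feature fluorescence read at 667 nm with its signal to noise.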 The following applies: higher = more signal.
For test [14], the target named is Carbonic anhydrase 2 (Homo sapiens) (UniProt P00918). Nature of the test: compounds binding carbonic anhydrase 2 – biochemical, small-molecule microarray, Alexa647-labelled CAII, profiling panel (AID 1122). The following applies: CAII-A647 binding fluorescence, higher = more signal.
A short description of test [15]: COS7 lysate on small-molecule microarray, probe aHis, 635 nm (AID 1123).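 Note: z-score combines 667nm fluorescence intensity with signal-to-noise per printed compound spot.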 The following applies: COS7 cell lysate, fluorescence, higher = more signal.
The nature of test [16]: probe aLAP1 signal on lysate-treated microarray – cell lysate, small-molecule microarray, COS7 lysate, primary screen (AID 1124).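 Note: lysate comes from COS7 cells expressing LAP1 and is applied at 0.3 µg/mL; score merges spot fluorescence near 667 nm with signal-to-noise over triplicate slides.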 The following applies: probe aLAP1, fluorescence, higher = more signal.
Another test concerns Sam68 (KHDRBS1). The test is described as follows: compounds binding KHDRBS1 protein – biochemical, small-molecule microarray, 635 nm fluorescence, primary screen (AID 1125).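 Note: score merges 667 nm channel intensity with signal to noise over triplicate slides.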 As to conditions: higher = more signal.
For test [17], the system named is Chordin-like protein 2 (CHRDL2). Nature of the test: compounds binding chordin-like 2 – biochemical, small-molecule microarray, 635 nm fluorescence, primary screen (AID 1126).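 Note: printed compound slides probed with Chrdl2 protein at 4 µg/mL for 1 h at 4 C; score merges 667 nm emission intensity with signal to noise over three replicate slides.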 As to conditions: fluorescence 635 nm, higher = more signal.
The target of test [18] is Concanavalin-A (Canavalia ensiformis) (UniProt P02866). Nature of the test: compounds binding concanavalin A lectin – biochemical, small-molecule microarray, Alexa647 label, 635 nm, artefact control for SMM control protein annotation, primary screen (AID 1127).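 Note: z combines 667 nm emission intensity with signal-to-noise across three replicate slides.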 The following applies: ConA-A647 binding fluorescence, higher = more signal.

Activity calls are given as the source filed them.

Left-right determination factor 2 (Homo sapiens), sequence (O00292 whole entry, looked up): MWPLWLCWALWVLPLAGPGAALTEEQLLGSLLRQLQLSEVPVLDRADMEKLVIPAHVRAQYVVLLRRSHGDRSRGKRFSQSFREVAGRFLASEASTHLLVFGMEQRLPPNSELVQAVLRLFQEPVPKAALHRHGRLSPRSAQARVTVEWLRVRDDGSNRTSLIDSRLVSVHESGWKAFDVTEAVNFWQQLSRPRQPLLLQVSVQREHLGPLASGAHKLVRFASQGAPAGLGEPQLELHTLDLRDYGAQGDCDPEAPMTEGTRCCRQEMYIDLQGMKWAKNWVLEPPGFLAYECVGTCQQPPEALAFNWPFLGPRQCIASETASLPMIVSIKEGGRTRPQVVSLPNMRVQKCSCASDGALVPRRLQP
Torsin-1A-interacting protein 1 (Homo sapiens), sequence (Q5JTV8 whole entry, looked up): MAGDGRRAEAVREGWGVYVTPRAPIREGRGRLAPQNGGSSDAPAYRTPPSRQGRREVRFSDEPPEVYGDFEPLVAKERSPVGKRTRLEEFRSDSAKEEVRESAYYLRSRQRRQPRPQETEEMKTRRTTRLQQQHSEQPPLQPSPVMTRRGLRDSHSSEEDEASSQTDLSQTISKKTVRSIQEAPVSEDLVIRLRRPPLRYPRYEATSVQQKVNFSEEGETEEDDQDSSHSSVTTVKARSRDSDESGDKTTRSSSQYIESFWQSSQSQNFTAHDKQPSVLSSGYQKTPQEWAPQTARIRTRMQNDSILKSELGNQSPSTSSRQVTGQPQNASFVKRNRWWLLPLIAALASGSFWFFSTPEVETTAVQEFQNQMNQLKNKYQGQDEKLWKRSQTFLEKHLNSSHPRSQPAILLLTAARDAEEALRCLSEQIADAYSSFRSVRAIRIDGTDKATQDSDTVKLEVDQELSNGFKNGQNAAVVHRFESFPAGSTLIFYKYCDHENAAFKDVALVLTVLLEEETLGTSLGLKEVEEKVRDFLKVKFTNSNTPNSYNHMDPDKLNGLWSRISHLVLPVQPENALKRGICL
Alpha-bungarotoxin (Bungarus multicinctus), sequence (P60615 whole entry, looked up): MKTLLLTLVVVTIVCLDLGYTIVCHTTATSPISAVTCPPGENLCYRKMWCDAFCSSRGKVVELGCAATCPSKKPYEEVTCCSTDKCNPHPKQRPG
Albumin (Bos taurus), sequence (P02769 whole entry, looked up): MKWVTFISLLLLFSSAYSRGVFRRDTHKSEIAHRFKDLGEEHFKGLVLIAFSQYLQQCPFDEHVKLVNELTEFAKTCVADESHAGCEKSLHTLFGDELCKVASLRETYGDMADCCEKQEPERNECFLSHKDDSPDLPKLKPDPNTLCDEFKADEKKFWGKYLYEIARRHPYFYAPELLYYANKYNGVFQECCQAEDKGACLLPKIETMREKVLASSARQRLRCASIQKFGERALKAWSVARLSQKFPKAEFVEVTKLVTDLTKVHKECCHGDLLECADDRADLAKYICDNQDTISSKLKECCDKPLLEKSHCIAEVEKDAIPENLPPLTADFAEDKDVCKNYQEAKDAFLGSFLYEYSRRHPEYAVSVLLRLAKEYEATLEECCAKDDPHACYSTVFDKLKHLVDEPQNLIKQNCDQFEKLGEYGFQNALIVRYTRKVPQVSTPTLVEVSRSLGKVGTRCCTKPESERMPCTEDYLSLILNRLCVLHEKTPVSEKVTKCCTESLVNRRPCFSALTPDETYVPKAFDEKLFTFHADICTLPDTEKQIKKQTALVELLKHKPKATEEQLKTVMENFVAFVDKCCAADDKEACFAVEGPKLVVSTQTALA
Concanavalin-A (Canavalia ensiformis), sequence (P02866 whole entry, looked up): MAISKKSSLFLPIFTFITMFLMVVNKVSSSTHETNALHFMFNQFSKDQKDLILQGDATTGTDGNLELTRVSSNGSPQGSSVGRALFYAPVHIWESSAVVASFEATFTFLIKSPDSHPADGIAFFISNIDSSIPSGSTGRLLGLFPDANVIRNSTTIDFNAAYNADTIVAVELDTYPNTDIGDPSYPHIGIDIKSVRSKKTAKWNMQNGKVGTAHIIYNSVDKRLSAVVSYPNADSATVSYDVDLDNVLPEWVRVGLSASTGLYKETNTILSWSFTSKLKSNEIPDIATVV

As to `C[N+](C)(C)CCCCNC(=O)[C@H]1C[C@H]2C(=O)NCC(=O)N2[C@H]1c1ccc(O)cc1`, the composite z-score is 0.0571 in [1]; 0.794 in [3]; -1.08 in test [4]; -0.966 in [5]; -0.103 in test [6]; -0.291 in test [7]. Also, the composite z-score in [8] was -0.0037; in test [9], 0.721; in test [10] it was 0.832; with Albumin (Bos taurus), -1.48; in test [12], 0.175; in [13], -0.0457. The composite z-score in test [14] amounted to 0.568; in test [15] it was 1.56; in test [16], 1.01; in the test with Sam68 (KHDRBS1) it was 0.852; in test [17] it was 1.39; in test [18], 1.14. Also, the z-score in test [2] is -0.463. Also, the composite Z-score in [11] is 0.586 (inactive).

`COc1cc(NN2C(C(O)c3ccc(I)cc3)C=CC3C(=O)N(C)C(=O)C32)cc(OC)c1OC` (stereo not given): the composite z-score is 0.539 in test [1]; -0.379 in test [3]; 0.143 in test [4]; 0.476 in [5]; 0.0077 in test [6]; 0.289 in test [7]. The composite z-score is -0.0247 in [8]; 0.917 in test [9]; -0.161 in test [10]; -0.166 with Albumin (Bos taurus); 0.163 in test [12]; 0.0586 in test [13]. The composite z-score in test [14] was 0.783; in [15] it was 1.63; in test [16], 0.189; with Sam68 (KHDRBS1), 0.144; in [17], -0.946; in test [18], 0.0133. For the same compound, the z-score in test [2] was -1.32. The composite Z-score in [11] is 0.466 (inactive).

As for `CCCc1cc2c(n1Cc1ccc(OC)cc1)C(C)C1CN(C(=O)c3ccccc3)C(C)(C(=O)OC)C21` (stereo not given), the composite z-score in test [1] was 0.247; in [3] it was -0.307; in [4] it was 2.6; in [5] it was 1.42; in test [6], 0.157; in [7], 0.686. In addition, the composite z-score was 1.26 in test [8]; 2.19 in test [9]; 2.52 in test [10]; 1.08 with Albumin (Bos taurus); 0.223 in test [12]; 0.16 in [13]. The composite z-score in test [14] was 0.571; in test [15], 3.13; in [16] it was 0.746; in the test with Sam68 (KHDRBS1), 1.25; in [17], -1.63; in test [18] it was 1.18. The z-score in [2] was -2.16. For the same compound, the composite Z-score in test [11] is -0.41 (inactive).

Take `NC(=O)NCC#Cc1ccc2c(c1)[C@]1(C(=O)N2)[C@H](c2ccc(OCCO)cc2)N2[C@H](c3ccccc3)[C@H](c3ccccc3)OC(=O)[C@H]2[C@@H]1C(=O)N1CCN(c2ncccn2)CC1`: the composite z-score in test [1] is 0.833; in test [3], 0.259; in [4], 0.362; in test [5], 0.492; in test [6], -0.0977; in [7], 0.156. Besides, the composite z-score in test [8] was 0.042; in test [9] it was 0.655; in test [10] it was 1.21; in the test with Albumin (Bos taurus) it was -0.17; in [12] it was 0.108; in [13] it was 0.0101. Also, the composite z-score in test [14] stood at 0.257; in test [15], 0.815; in [16] it was 0.332; in the test on Sam68 (KHDRBS1), 0.776; in test [17], 0.903; in test [18], 0.698. In test [2], this compound showed a z-score of -0.488. For the same compound, the composite Z-score in test [11] is -0.991 (inactive).

Consider `CC(=O)NCCCC[C@@H]1NC(=O)[C@@H]2C[C@H](C(=O)NCCCC[N+](C)(C)C)[C@H](c3cccc(OCCO)c3)N2C1=O`, for which the composite z-score is 0.193 in [1]; 0.0711 in [3]; 0.601 in [4]; 0.0189 in [5]; -0.122 in test [6]; -0.0643 in [7]. The composite z-score was -0.314 in [8]; 0.714 in test [9]; -0.08 in test [10]; -0.134 with Albumin (Bos taurus); 0.0426 in [12]; -0.125 in [13]. In addition, the composite z-score in [14] is 0.799; in test [15] it was 0.661; in test [16], 0.331; in the test with Sam68 (KHDRBS1) it was -1.33; in [17], 0.349; in [18] it was -0.0028. The compound also had a z-score in test [2] of -0.703. In [11], the composite Z-score was 0.0725 (inactive).
